Screens as filed in PubChem.
ERb coact inh – ER-beta (human) coactivator binding inhibition | inhibition, % at 25.6 µM | Q92731 | TR-FRET ER-beta LBD / SRC1-Cy5 peptide binding; receptor agonist-loaded with 1 µM estradiol | 86,000 compounds, 1.3% hits | AID 633;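 active means compounds whose percent inhibition of the receptor-coactivator binding signal exceeds about 50% in the single-dose screen, limit read from the data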;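 further: 0% = receptor plus peptide wells without compound and 100% = peptide-only wells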
Target sequence (Q92731 whole entry, looked up, the tested form may be a part): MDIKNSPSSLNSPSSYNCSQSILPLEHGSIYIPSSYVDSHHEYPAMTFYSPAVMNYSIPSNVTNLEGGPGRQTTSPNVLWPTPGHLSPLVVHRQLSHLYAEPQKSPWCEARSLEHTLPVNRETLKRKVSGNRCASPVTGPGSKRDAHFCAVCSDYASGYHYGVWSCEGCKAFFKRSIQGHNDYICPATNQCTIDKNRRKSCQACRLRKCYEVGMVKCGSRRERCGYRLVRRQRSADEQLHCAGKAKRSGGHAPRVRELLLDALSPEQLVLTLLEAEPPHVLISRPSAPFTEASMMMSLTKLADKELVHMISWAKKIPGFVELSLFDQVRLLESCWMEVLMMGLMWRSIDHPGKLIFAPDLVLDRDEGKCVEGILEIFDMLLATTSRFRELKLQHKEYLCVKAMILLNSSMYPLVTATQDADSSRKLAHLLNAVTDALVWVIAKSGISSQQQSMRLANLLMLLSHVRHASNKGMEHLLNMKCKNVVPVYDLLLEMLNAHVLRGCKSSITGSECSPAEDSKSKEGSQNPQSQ
FAK blocker – blocks human focal adhesion kinase activity. inhibition, %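 (tested at 7 µM)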. AID 727. Q05397. 97,000 compounds, 0.84% hits. biochemical FAK kinase activity assay;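 further: 0% = DMSO and 100% = reference compound high control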
ERa coact inh – blocks coactivator binding to human estrogen receptor alpha | P03372 | TR-FRET ER-alpha LBD / SRC-1 peptide, estradiol-bound | inhibition, % at 25.6 µM | 86,000 compounds, 1.7% hits; in the data active means inhibition above about 50%;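 further: 0% = receptor plus peptide control and 100% = peptide only without receptor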
Smad3 FoxH1 inh – Smad3 (human) transcription factor binding inhibition; P84022; TR-FRET Smad3/Dy647-FoxH1 peptide binding, europium anti-His; inhibition, % at 25 µM; 88,000 compounds, 0.29% hits; AID 630;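 active means compounds that reduce the energy-transfer binding signal between the protein and its labelled peptide by more than half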;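 further: 0% = Smad3 plus labelled peptide maximal FRET and 100% = peptide-only background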
ERa coact pot – ER-alpha (human) coactivator binding potentiation; P03372; coactivator binding (% of control), % at 25.6 µM; 86,000 compounds, 1.3% hits; TR-FRET ERalpha-LBD/SRC-Cy5 coactivator binding, 2 h; 100 = basal binding, no effect; in the data active means activity above about 200%;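 further: binding measured in presence of low estradiol as agonist stimulus; 0% = peptide alone without receptor and 100% = receptor with peptide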
FAK inh conf – confirmation of human focal adhesion kinase (FAK) inhibitors; shares compounds with FAK blocker; FAK kinase biochemical inhibition assay; inhibition, % at 7 µM; 750 compounds, 28% hits; AID 794
* = called active by the depositor; / = not tested or not shown; [ ] = dose if it differs, or a comment. Shown are actives, neighbours in structure and some others; about 3.3% of the full set was active somewhere. Unless noted, no stated cut-off is given here; in the data, active means inhibition above about 19%; inactive means the rest.

SMILES | ERb coact inh | FAK blocker | ERa coact inh | Smad3 FoxH1 inh | ERa coact pot | FAK inh conf
COc1ccccc1-c1cc(N)n[nH]1 | -4 | 25* | -5 | 1 | 112 | 2
c1ccc([P+](CC[P+](c2ccccc2)(c2ccccc2)c2ccccc2)(c2ccccc2)c2ccccc2)cc1 | / | / | / | 6 | / | /
CCOC(=O)c1ccc(NC(=O)CSc2nc(NC(=O)c3ccccc3)c3c(C)c(C)oc3n2)cc1 | -14 | 27* | -7 | -9 | 87 | 7
CCNC(=O)c1oc2c(c1C)C(=O)CC(C)(C)C2 | -7 | 0 | 2 | 0 | 101 | /
Cc1ccc(C2NC(=O)NC3=C2CCc2ccccc23)cc1 (stereo not given) | 8 | 19* | 14 | 5 | 86 | -2
O=C1C(c2ccnc3ccccc23)=C(O)c2ccccc21 | 38 | 31* | 32 | 19 | 309* | 27*
Cc1nnc2sc(-c3ccc(NC(=O)CSc4ccc(Cl)cc4)cc3)nn12 | 47 | 8 | 49 | -25 | 130 | /
Cc1ccccc1Cn1c2ccccc2c2cn[nH]c(=O)c21 | / | 20* | / | / | / | 4
CSc1nc(N(C)CCO)c2sc3nc(-c4ccco4)c4c(c3c2n1)CCC4 | / | 36* | / | / | / | -1
Cn1c2ccccc2c(=O)n2c(=O)c3ccccc3cc12 | -5 | 31* | -1 | 50 | 102 | 47*
Cc1ccc(NC(=O)CSc2nnc(-c3ccco3)c(-c3ccco3)n2)cc1 | 74*[fluorescence artefact?] | 19* | 81*[fluorescence artefact?] | 10 | 43 | 1
Cc1cccc(C)c1NC(=O)CSc1nnc(-c2ccco2)c(-c2ccco2)n1 | 83*[fluorescence artefact?] | 35* | 84*[fluorescence artefact?] | -4 | 11 | 10
CC(C)c1nnc(NC(=O)c2c(O)c3cccc4c3n(c2=O)CC4)s1 | 5 | / | 3 | 17 | 111 | /
Cc1ccc(-[n+]2cc(=O)o[nH]2)cc1 | / | / | / | -3 | / | /
Cn1c(Sc2ccc(-c3cccnc3)n2C)ccc1-c1cccnc1 | / | / | / | -2 | / | /
Nc1nc(N)c2[nH]cnc2n1 (tested in a mixture with another compound) | / | / | / | -3 | / | /
Clc1ccc2nc(N3CCNCC3)nc(-c3ccccc3)c2c1 | 3 | 5 | 6 | -9 | 68 | /
CC1(C)CCCN(C(=O)c2coc(=O)c(Br)c2)C1 | 83* | 46* | 90*[fluorescence artefact?] | 61* | 14 | 68*
O=C(COc1ccccc1)N(CCc1ccccc1)c1nc(-c2ccc(F)cc2)cs1 | / | -2 | / | / | / | /
COc1ccc2c3c(cccc13)NN=C2C | 99*[fluorescence artefact?] | 84* | 98*[fluorescence artefact?] | 32 | -3 | 15
CN(C)c1ccc(-n2cc3c(=O)n(C)c(=O)n(C)c3c2)cc1 | -10 | 27* | 0 | -3 | 83 | 8
CCOC(=O)Nc1nc(-c2ccccc2)c(C)s1 | / | / | / | 27 | / | /
Cn1nc(-c2ccc(Cl)cc2)nc2c(=O)n(C)c(=O)nc1-2 | -12 | 69* | -19 | 80* | 104 | 67*
Clc1ccc(-c2nc3ccccc3n2OCc2ccccc2)cc1 | / | 1 | / | / | / | /
CC1(C)N=C(N)N=C(N)N1c1cccc(OCc2cccc(N)c2)c1 | / | / | / | 11 | / | /
SMILES | ERb coact inh | FAK blocker | ERa coact inh | Smad3 FoxH1 inh | ERa coact pot | FAK inh conf
Cc1cc(NC(=O)Cc2cccs2)no1 | 89*[fluorescence artefact?] | 40* | 97*[fluorescence artefact?] | 5 | 17 | 28*
O=C(Cn1nnc(-c2ccccc2Cl)n1)NCc1ccc2c(c1)OCO2 | 18 | -2 | 15 | -5 | 88 | /
CN(C)Cc1cc(Cl)c(O)c(CN(C)C)c1 | / | / | / | -2 | / | /
O=Cc1cn(-c2ccccc2)nc1-c1cc2cc(O)ccc2oc1=O | / | 30* | / | / | / | 14
CCn1c(CSCc2ccc(F)cc2)nnc1SCC(=O)N1CCN(c2ccccc2)CC1 | / | 1 | / | / | / | /
O=C(O)C[C@H](Cc1ccc2c(c1)OCO2)C(=O)O | / | / | / | -11 | / | /
Cn1c(=O)c2c(nc(NCc3ccccc3)n2CC(=O)NCc2ccccc2)n(C)c1=O | / | -5 | / | / | / | /
Cc1cc2ncn(S(=O)(=O)N(C)C)c2cc1C | -5 | 19* | 3 | 2 | 92 | 5
Cc1cc(/C=N/NC(=O)c2cccc([N+](=O)[O-])c2)c(C)n1-c1ccc(Cl)cc1Cl | / | 20* | / | / | / | 10
O=C(O)c1cc(=O)[nH]c(=S)[nH]1 | / | / | / | -7 | / | /
Cc1noc(C)c1C(=O)N1CCN(Cc2ccccc2)CC1 | -12 | -1 | 2 | 11 | 97 | /
O=C(Cn1c(=O)oc2cc(S(=O)(=O)N3CCCCCC3)ccc21)NC1CCCCCCC1 | 24 | 22* | 36 | -5 | 202* | 6
Cc1cccc(NC(=O)C2CCCN(S(=O)(=O)c3cccc4nsnc34)C2)c1 (stereo not given) | 51*[fluorescence artefact?] | 94* | 23 | -6 | 230*[fluorescence artefact?] | -1
Cc1ccc(SCc2ccc(C(=O)NCc3ccncc3)cc2)cc1 | / | 43* | / | / | / | 3
CCCSc1nc2c(cnn2-c2ccc(C)cc2)c(=O)[nH]1 | 37 | 23* | 6 | 17 | 298*[fluorescence artefact?] | 9
N#Cc1nc(-c2cccs2)oc1NCc1ccccc1 | -20 | 22* | -12 | -3 | 120 | 11
COc1ccc(NC(=O)Nc2ccc(OC)cc2)cc1 | 7 | 0 | -1 | 8 | 107 | /
Cc1ccc(C(=O)N/N=C/c2ccc([N+](=O)[O-])s2)cc1 | 40 | 50* | 67* | 9 | 36 | 11
Nc1ccc(-c2nc3c(Cl)cc(N)cc3[nH]2)cc1 | 21 | 25* | 6 | 7 | 96 | 4
CCOC(=O)c1[nH]c(COC(=O)CCOc2ccccc2OC)c(C(=O)OCC)c1C | / | 1 | / | / | / | /
COc1ccc(C(=O)c2sc3nc(-c4ccccc4)ccc3c2N)cc1OC | / | 59* | / | / | / | 34*
Cn1c(C(=O)N2CCN(C(=O)c3ccco3)CC2)cc2c(=O)n(C)c3ccccc3c21 | -8 | 19* | -4 | -6 | 114 | 4
c1csc(Cn2c(-c3cccs3)nc3ccccc32)c1 | 10 | 3 | 2 | 3 | 98 | /
O=C1CCCC2=C1C(c1ccc(Cl)cc1)C1C(=O)c3ccccc3C1=N2 (stereo not given) | / | 23* | / | / | / | 6
CC1CCc2c(sc3nn[nH]c(=O)c23)C1 (stereo not given) | 4 | 26* | -4 | 2 | 82 | 7
COc1cc(C2Nc3ccc4ncccc4c3C3=C2C(=O)CC(C)(C)C3)cc(OC)c1O (stereo not given) | -10 | 47* | 2 | 17 | 100 | 34*
O=C(CSc1nnc(-c2ccccc2)c(-c2ccccc2)n1)NCc1ccco1 | -1 | -1 | -9 | 3 | 98 | /
CCn1c(=O)c2c(cnn2C)c2ccccc21 | / | 32* | / | / | / | 12
